A selection: hits, their analogues and other compounds. The true share with any hit is near 2.8%.
SENP7 block: SENP7 protease inhibitors, primary screen, biochemical, luminescence, uHTS; inhibition, % at 5 µM; recombinant SENP7, Z-RLRGG-aminoluciferin luminescence, 40 min; 330,000 tested, 1.5% active;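 active = inhibition above about 50% at the single test dose, limit read from the data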;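 also: plate controls were DMSO with enzyme for no effect and no enzyme buffer wells for full effect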
SENP8 block-1: SENP8 protease inhibitors, primary screen, biochemical, luminescence | Sentrin-specific protease 8 (Homo sapiens), Q96LD8 | purified SENP8, Z-RLRGG-aminoluciferin cleavage | inhibition, % at 10 µM | 330,000 tested, 1.2% active; in the data active = inhibition above about 50%
SENP6 inh: SENP6 protease inhibitors, primary screen, biochemical, luminescence, uHTS; 330,000 tested, 1.8% active; Sentrin-specific protease 6 (Homo sapiens), Q9GZR1; AID 2599, 2010; inhibition, % at 10 µM; Recombinant SENP6 catalytic domain, aminoluciferin luminescence;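 active = inhibition above about 50% at the single tested dose, limit read from the data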;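 also: plate controls were DMSO wells with enzyme for no effect and DMSO wells lacking enzyme for full effect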
Target sequence (Q9GZR1 628-1112 limits assumed): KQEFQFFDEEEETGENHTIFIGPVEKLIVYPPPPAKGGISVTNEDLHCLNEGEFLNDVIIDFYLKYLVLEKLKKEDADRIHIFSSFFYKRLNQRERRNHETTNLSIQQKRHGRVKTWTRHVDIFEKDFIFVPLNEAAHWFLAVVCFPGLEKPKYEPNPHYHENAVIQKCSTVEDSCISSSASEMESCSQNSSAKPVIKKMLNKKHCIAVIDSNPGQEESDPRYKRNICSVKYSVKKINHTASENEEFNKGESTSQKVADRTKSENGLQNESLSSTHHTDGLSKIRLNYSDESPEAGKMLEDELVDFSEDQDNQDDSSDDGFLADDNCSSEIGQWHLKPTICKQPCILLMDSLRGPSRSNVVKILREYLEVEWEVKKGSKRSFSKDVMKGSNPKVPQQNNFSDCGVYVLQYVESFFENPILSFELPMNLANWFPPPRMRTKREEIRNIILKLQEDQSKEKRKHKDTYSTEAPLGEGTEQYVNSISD
SENP8 block-2: human SENP8 protease inhibitors, primary screen, biochemical, fluorescence, Nedd8 protein substrate, uHTS | recombinant SENP8 | inhibition, % at 20 µM | Sentrin-specific protease 8 (Homo sapiens), Q96LD8 | 360,000 tested, 0.64% active; in the data active = inhibition mostly above about 40%, no sharp cut-off; inactive = mostly below about 27%
HSP90 inh: HSP90 inhibitors, primary screen, cell lysate, luminescence; Heat shock protein HSP 90 (rabbit reticulocyte lysate; luciferase refolding); Rabbit reticulocyte lysate, luciferase refolding luminescence, 3 h; AID 1789, 2009; 290,000 tested, 0.91% active; inhibition, % at 5.6 µM;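 active = inhibition above the screen-wide mean plus 3 SD, computed separately per campaign, cut at about 16% in these data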;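 also: 0% = DMSO wells and 100% = 60 µM geldanamycin wells; inhibitors lower the luminescence because luciferase stays unfolded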
SENP8 confirm: SENP8 protease inhibitors, retest, confirmation, biochemical, luminescence, single concentration; Recombinant SENP8, Z-RLRGG-aminoluciferin luminescence, 60 min; AID 488912, 2010; shares compounds with SENP7 block; inhibition, % at 12.5 µM; 6,200 tested, 40% active;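 active = mean inhibition across replicates above about 50%, limit read from the data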
SENP6 conf: SENP6 protease inhibitors, confirmation, biochemical, luminescence, single concentration | inhibition, % at 12.5 µM | AID 488915, 2010 | recombinant SENP6, Z-RLRGG-aminoluciferin luminescence | 6,200 tested, 58% active | shares compounds with SENP7 block
SENP7 confirm: SENP7 protease inhibitors, retest, confirmation, biochemical, luminescence, single concentration. shares compounds with SENP7 block. 6,200 tested, 69% active. AID 488917, 2010. inhibition, % at 12.5 µM. recombinant SENP7, Z-RLRGG-aminoluciferin luminescence, 40 min
Casp3 select: caspase-3 protease inhibitors, confirmation, selectivity assay for SENP inhibitor project, biochemical, single concentration; inhibition, % at 12.5 µM; AID 488918, 2010; 6,200 tested, 60% active; purified caspase-3, Z-DEVD-aminoluciferin luminescence, 60 min; shares compounds with SENP7 block;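 active = mean inhibition above about 50%, limit read from the data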;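 also: plate controls were enzyme with DMSO for no effect and wells without caspase-3 for full effect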
Luc interf: counter-screen for SENP inhibitors: luminescence interference | shares compounds with SENP7 block | Pre-incubated SENP8/Z-RLRGG-aminoluciferin, luciferase luminescence interference | inhibition, % at 12.5 µM | 6,200 tested, 39% active;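 active = mean inhibition above about 50% when retested at one dose, limit read from the data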;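 also: plate controls were DMSO wells with completed reaction for no effect and substrate without enzyme for full effect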
An asterisk follows results filed as active; i = inactive; . = no result shown.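 The calls were made as follows, unless noted: active = mean inhibition above about 50% in the one-dose retest (limit read from the data); inactive = the rest.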

SMILES | SENP7 block | SENP8 block-1 | SENP6 inh | SENP8 block-2 | HSP90 inh | SENP8 confirm | SENP6 conf | SENP7 confirm | Casp3 select | Luc interf
CC(C)(C)NC(=O)N1CCn2cccc2C1c1ccccc1F (stereo not given) | 97* | 4 | -24 | -1 | -10 | 1 | 8 | 8 | 8 | 6
CCC(=O)Oc1ccc2c(C)cc(=O)oc2c1C(=O)CC | 6 | -7 | -3 | -309 | 5 | . | . | . | . | .
COc1cc(S(=O)(=O)Nc2cccc(C)c2)ccc1N=Cc1c(C)[nH]n(-c2ccccc2)c1=O | 2 | 7 | 0 | . | -2 | . | . | . | . | .
Nc1nc2c(-c3ccc(Br)cc3)nnn2c2ccccc12 | 70* | -7 | -5 | -286 | -1 | -1 | 2 | -1 | 0 | -4
O=C(Oc1ccc(/C=N/O)cc1)c1ccccc1Cl | 71* | 63* | 86* | -6 | -5 | 81* | 77* | 94* | 77* | 75*
O=[N+]([O-])c1ccc2nc(-c3ccc(Cl)cc3)[nH]c2c1 | 63* | 54* | 75* | -385 | -2 | 68* | 72* | 87* | 50* | 49
Cc1ccc2nc(-c3ccc4c(c3)NC(=O)CO4)cn2c1 | 1 | -6 | -13 | -199 | 2 | . | . | . | . | .
CC(C#Cc1ccc2c(c1)COc1c3ccccc3nn1-2)OC(C)(C)C (stereo not given) | -15 | -13 | -4 | -6 | . | . | . | . | . | .
c1ccc(Nc2nc(-c3ccccn3)cs2)cc1 | 60* | 38 | -3 | -16 | 13 | 60* | 61* | 88* | 54* | 76*
COc1ccccc1/C=C/c1nc2ccc(OC(C)=O)cc2c(=O)o1 | 65* | 64* | 72* | -498 | 1 | 13 | 7 | 17 | 14 | -1
OC(c1ccc(Cl)c(Cl)c1)c1ncc(-c2ccccc2C(F)(F)F)[nH]1 (stereo not given) | . | . | . | 12 | . | . | . | . | . | .
CCOc1ccc(-c2nc(-c3cccnc3)no2)cc1 | 95* | 85* | 72* | 32 | 2 | 5 | 73* | 91* | 74* | 33
COc1ccc(C(=O)NC(=O)Nc2cc(C)ccn2)cc1 | 8 | 79* | 83* | 1 | 22* | 78* | 78* | 94* | 92* | 68*
COc1ccccc1-c1coc2cc(O)cc(O)c2c1=O | 0 | -3 | -18 | 17 | -4 | . | . | . | . | .
C/C(=N\OCc1ccc(C#N)cc1)c1ccccc1 | 80* | 79* | 89* | 4 | 2 | 82* | 86* | 97* | 77* | 68*
Cc1ccc(OCCC(=O)OCc2csc(CC(=O)Nc3ccccc3C)n2)cc1 | -9 | -6 | -17 | 16 | 1 | . | . | . | . | .
COc1ccc(-c2nc3ccc([N+](=O)[O-])cc3[nH]2)cc1 | . | . | . | 13 | 8 | . | . | . | . | .
O=C(Nc1ccn(Cc2ccccc2F)n1)c1ccc(COc2cccc(Br)c2)cc1 | 14 | 88* | 97* | 13 | 10 | -24 | 90* | 103* | 56* | 97*
Cc1cccc(NS(=O)(=O)c2ccc(C(=O)N3CCCC3)cc2)c1C | -1 | -2 | -16 | 2 | . | . | . | . | . | .
N=C1S/C(=C\c2ccco2)C(=O)N1c1ccc2c(c1)OCO2 | 3 | -8 | -29 | 19 | -3 | . | . | . | . | .
O=C(Nc1ccccc1)c1ccc(CSc2ncccn2)cc1 | 91* | 85* | 89* | 16 | -1 | 72* | 86* | 96* | 90* | 28
CC(C)CC1NC(=O)N(CC(=O)N2CCN(S(=O)(=O)c3ccc4ccccc4c3)CC2)C1=O (stereo not given) | 2 | 0 | -11 | 16 | -2 | . | . | . | . | .

Screening data from PubChem.
